Dicer processing: inhibitors of Dicer pre-microRNA processing, primary screen, biochemical, cat-ELCCA, chemiluminescence; Endoribonuclease Dicer (Homo sapiens), Q9UPY3; cat-ELCCA pre-miR-21 Dicer processing; stronger effect = higher value; z-score at 25 µM; 6% of 47,000 active; in the data active means z-score above about 3, passing the limit was not always enough;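 further: plate controls were vehicle for no effect and no enzyme for full effect; higher signal means more uncleaved substrate so more Dicer inhibition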
* = called active by the depositor. Many of the other results were omitted from the sample, so hits are more common in it than they were.

SMILES	Dicer processing
c1ccc(-c2nn(-c3ccccc3)[n+](-c3ccccc3)n2)cc1	0.32
COc1ccc(OC2C(=O)N(Cc3ccc4c(c3)OCO4)C2c2ccc3c(c2)OCO3)cc1 (centres undefined)	1.57
CC(C)(C)C(=O)CSc1nc2cc(Cl)c(Cl)cc2[nH]1	4.54
COc1cc2c(cc1OC)C(C)N(C(=O)c1sc(-c3cnccn3)nc1C)CC2 (centres undefined)	-1.13
CC(CN(C)C)CN1c2ccccc2Sc2ccccc21 (centres undefined)	0.42
Nc1ncn(C(=O)c2ccccc2)n1	4.55*
CC1(C)CC(=O)C2=C(C1)Nc1ncnn1C2c1cccc(Oc2ccccc2)c1 (centres undefined)	0.87
CCc1c(C)c(C#N)c2nc3ccccc3n2c1N1CCN(C(=O)c2ccco2)CC1	0.26
C=CCN1C(=O)C2(/C(=C(/O)c3ccc(OCC)cc3)C(=O)C(=O)N2CCOC)c2ccccc21 (centres undefined)	2.44
COc1ccc(-c2nc3n(n2)C(c2ccc(OC)c(OC)c2)C2=C(CCCC2=O)N3)cc1OC (centres undefined)	-0.72
CCOC(=O)c1c(N)sc(C)c1C	-2.72
N#C/C(=C\c1ccccc1Sc1ccc(Cl)cc1)S(=O)(=O)c1ccccn1	2.17
CC(C)CC(NC(=O)Cc1ccsc1)C(=O)NNC(=O)c1ccccc1Cl (centres undefined)	-0.88
OC(COCc1ccccc1)Cn1c2ccccc2c2ccccc21 (centres undefined)	-1.32
COCCNC(=O)c1nn2c(c1Cl)NC(c1ccc(Br)cc1)CC2C(F)(F)F (centres undefined)	2.71
Cc1cc(C)c2c(n1)sc1c(=O)oc(C)nc12	4.92*
Cn1ccnc1SCC(=O)Nc1nc(-c2ccc(Cl)cc2)cs1	0.23
Cc1cc(C)cc(NC(=O)Nc2ccc(S(=O)(=O)Nc3cc(C)on3)cc2)c1	1.1
Cc1ccc(-c2noc(CSc3nnc(C)n3-c3ccccc3)n2)cc1	1.08
CC(C)(C)NC(=S)N/N=C/c1coc2c(Cl)cc(Cl)cc2c1=O	4.85*
O=C(ON=C1CC2CCCC(C1)N2Cc1ccccc1)c1ccc(F)cc1	3.12*
CCn1nc(C)cc1C(=O)NNC(=S)NCCCOC	1.37
Cc1ccc(C2SCCN2S(=O)(=O)c2ccc(Br)cc2)cc1 (centres undefined)	-2.44
CCN(CC)CC(O)COc1cc(C(F)(F)F)ccn1 (centres undefined)	-0.45
COc1cc(C2c3c(oc4ccccc4c3=O)C(=O)N2Cc2ccccc2)cc(Br)c1O (centres undefined)	0.92
SMILES	Dicer processing
CSc1ccccc1NC(=O)Cn1cnc([N+](=O)[O-])n1	-0.09
O=C(CCc1ccc(O)cc1)NNC(=S)NCCc1ccccc1	-0.71
CC[n+]1c(/C=C/c2ccc3c(c2)OCO3)sc2ccc(OC)cc21	0.34
O=C(CSc1nnc2ccccn12)Nc1ccc(-c2nc3ccccc3s2)cc1	3.46*
CC1CCN(CC(C)OC(=O)C2COc3ccccc3O2)CC1 (centres undefined)	0.56
Cc1ccc(S(=O)(=O)N/N=C/c2ccc(Cl)c(Cl)c2)cc1	-0.62
COc1cc(O)ccc1C1Nc2ccc(C)cc2-c2cc(C)nn21 (centres undefined)	2.71
CC12N=NCC1C(=O)N(c1ccccc1F)C2=O (centres undefined)	1.67
COc1cc(C(Nc2cc(C)ccn2)c2ccc3cccnc3c2O)ccc1O (centres undefined)	11.1*
COc1ccc2c(c1)CCC/C2=N\Nc1nc(C)cs1	1.83
N#Cc1cccnc1N1CCN(C(=O)Nc2ccccc2)CC1	2.77
Cc1ccc(-c2cc3nc(-c4ccco4)cc(C(F)(F)F)n3n2)cc1	-1.33
CC(C)N1CC23C=CC(O2)C(C(=O)O)C3C1=O (centres undefined)	0.1
CCOC(=O)c1cnn2c(C)cc(-c3ccc(F)cc3)nc12	-0.57
COCCCN1C(=O)C(=O)/C(=C(\O)c2ccc(C)c(F)c2)C12C(=O)N(C)c1ccccc12 (centres undefined)	45.5
COC(=O)C1=C(C)NC2=C(C(=O)c3ccccc32)C1c1ccc(-c2ccc(Cl)cc2)o1 (centres undefined)	3.62*
O=C(C1=NNCC1c1ccccc1)c1ccc2ccccc2c1 (centres undefined)	4.34*
O=C(NCCSCc1c(F)cccc1Cl)Nc1cccc(C(F)(F)F)c1	1.58
CSc1nc(-c2ccccc2)nc(SC)c1C#N	-0.71
CCCn1c(Br)nc2c1c(=O)[nH]c(=O)n2C	-0.43
Cc1n(CC(=O)c2ccc(C(C)(C)C)cc2)c2ccccc2[n+]1C	4.94*
CC1CC(=O)C2=C(C1)Nc1nc(C(F)(F)F)nn1C2c1ccccc1 (centres undefined)	5.2*
Cc1ccc(S(=O)(=O)Nc2cc(C)c(Br)cc2NS(=O)(=O)c2ccc(C)cc2)cc1	7.15
CCOC(=O)/C(C#N)=C/c1ccc(-c2ccccc2)cc1	1.19
C=CCNC(=S)NNC(=O)COc1c(Br)cc(C)c2c1CCC2	0.87
SMILES	Dicer processing
COc1ccccc1OCCn1cc(C(=O)c2cccs2)c2ccccc21	0.26
CCCCSc1cc(C)nc2ncnn12	-0.63
Cc1cc(CSC(=N)N)c(CSC(=N)N)cc1C	-3.19
CC(CC(=O)Nc1ccccc1)S(=O)(=O)c1ccc(Cl)cc1 (centres undefined)	-0.82
Cc1ccc(S(=O)(=O)NC(=O)N2CCCN(c3ncnc4scc(-c5ccccc5)c34)CC2)cc1	-0.34
Cn1c(=O)c2c(nc(NCCc3ccccc3)n2Cc2ccccc2F)n(C)c1=O	-0.97
Cc1ccc(CN2C(=O)C(O)(CC(=O)c3ccncc3)c3cc(Cl)ccc32)cc1 (centres undefined)	4.99*
CC(O)c1nc2ccccc2n1C/C=C/c1ccccc1 (centres undefined)	0.77
N#Cc1c(NC(=O)c2ccc(Cl)cc2)sc2c1CCCC2	1.44
Clc1ccc2sc(Oc3cccc(N4CCOCC4)c3)nc2c1	-0.57
O=C1CC(c2nc3ccccc3[nH]2)CN1c1ccccc1 (centres undefined)	1.71
N#Cc1nn(-c2ccccc2)c(=O)n(Cc2ccc(Cl)cc2)c1=O	-0.08
c1ccc(-c2ncc(-c3nnnn3-c3ccccc3)c(-c3ccccc3)n2)cc1	-1.05
Cc1cc(C2CCCCC2)n(O)c(=O)c1	0.87
COc1ccc(-c2nc3n(n2)C(c2ccc(Cl)cc2)C2=C(CCCC2=O)N3)cc1 (centres undefined)	0.44
N#Cc1nc(COc2cccc(Cl)c2)oc1NCc1cccnc1	3.79*
